Laboratory results published in PubChem BioAssay AID590 (National Center for Advancing Translational Sciences (NCATS), 2007).
Screen size: about 59,000 compounds; about 6,500 (11%) were called active. Another 15% or so got no clear call; they are omitted. Rule as the data show it: active = max dye-equivalent concentration above about 10 nM; inconclusive = mostly about 1.1 nM to 9.6 nM; inactive = weaker than that. The full list was thinned out, with actives kept by preference.

Assay: qHTS Assay for Spectroscopic Profiling in A350 Spectral Region
Settings: Compound autofluorescence, 340/450 nm, Alexa 350 dye-equivalents; active compounds read high

Row | SMILES | max dye-equivalent concentration
1 | FC(F)(F)c1cc(-c2cccs2)nc(NCc2ccco2)n1 | 16 nM (active)
2 | CCOCCN(C=O)c1cccc(OC)c1 | inactive
3 | O=c1[nH][nH]c(=O)c2cc(N3CCCC3)ccc12 | 47 nM (active)
4 | O=C(CSc1nnc(-c2cnccn2)n1Cc1ccco1)c1ccc(Cl)c(Cl)c1 | inactive
5 | CN1CCN(c2ncncc2-c2ccc(C(=O)N(C)C)cc2)CC1 | inactive
6 | Cn1c(=O)cc(SCC(=O)N2CCN(C(=O)c3ccco3)CC2)c2ccccc21 | inactive
7 | Cc1nc2cnc(N3CCN(C)CC3)nc2n(C[C@H]2CCCO2)c1=O | 59 nM (active)
8 | O=C(Nc1cccc(C(=O)N2CCCC2)c1)c1ccccc1 | inactive
9 | CCOC(=O)CSc1nc2c(c(=O)n(Cc3ccccc3Cl)c(=O)n2C)n1C | inactive
10 | Cc1nc2nc(SCC(=O)NCc3ccco3)nn2c(C)c1Cc1ccccc1 | inactive
11 | COCCn1c(=O)c(-c2cc(F)cc(F)c2)nc2cnc(N3CCNCC3)nc21 | 390 nM (active)
12 | Cc1nc2cnc(N3CCNCC3)nc2n(Cc2ccc(F)cc2)c1=O | 110 nM (active)
13 | C=CCn1c(=O)c2ccccc2n2c(SCC(=O)N3CCCc4ccccc43)nnc12 | inactive
14 | CC(C)C(NC(=O)OCc1ccccc1)C(=O)OCC(=O)N1C(C)CCCC1C (stereo not drawn) | 48 nM (active)
15 | CNC(=O)c1cc2c(ccc3ccccc32)oc1=N | 11000 nM (active)
16 | C[C@H]1O[C@@H](CC(=O)O)Cc2c1c(O)c1c(O)cc(-c3cc(=O)c4c(=O)c5c(c(=O)c=4c3=O)C[C@H](CC(=O)O)O[C@@H]5C)c(O)c1c2O | inactive
17 | CCc1ccccc1NC(=O)CSc1nnc([C@@H](NC(=O)OC(C)(C)C)C(C)C)o1 | inactive
18 | Cc1c(NC(=O)c2coc(=O)c(Br)c2)c(=O)n(-c2ccccc2)n1C | 220 nM (active)
19 | CC(C)NC(=O)CCCn1c(=S)[nH]c2cc3c(cc2c1=O)OCO3 | inactive
20 | O=C(Nc1cccc(-c2nnc(-c3ccccc3)o2)c1)C1CCCO1 (stereo not drawn) | inactive
21 | CCc1nnc(NC(=O)c2ccc(S(=O)(=O)NC3CCCCC3)cc2)s1 | inactive
22 | Cc1cc(C)cc(NC(=O)C2CCN(c3nc(C)cc(C)n3)CC2)c1 | inactive

Row | SMILES | max dye-equivalent concentration
23 | COCCn1c(=O)c(-c2cccs2)nc2cncnc21 | 89 nM (active)
24 | O=C(CSc1nnc(-c2ccccc2)o1)N1CCOCC1 | inactive
25 | CC(=O)Nc1ccc(S(=O)(=O)Nc2cccc(NC(=O)C(C)(C)C)c2)cc1 | inactive
26 | Cc1ccc(-n2nc(-c3ccco3)cc2C(=O)NCc2cccnc2)cc1 | inactive
27 | Fc1ccccc1CCNc1nnnn1-c1ccccc1 | inactive
28 | Cc1cccc2cc(CN(Cc3cccs3)C(c3nnnn3C3CCCC3)C(C)C)c(=O)[nH]c12 (stereo not drawn) | inactive
29 | COc1ccc(Cn2c(=O)sc3ccccc32)cc1OC | inactive
30 | COc1cc(-c2nc(S(=O)(=O)c3ccc(Cl)cc3)c(N(C)C)o2)cc(OC)c1OC | inactive
31 | COCCCNC(=O)Cn1cc(C(=O)C2CC2)c2ccccc21 | inactive
32 | Cn1cccc1C(=O)N1CCC[C@@]2(CCN(Cc3nccs3)C2)C1 | inactive
33 | CCOC(=O)c1sc(NC(=O)c2cc(S(=O)(=O)N3CCOCC3)ccc2C)nc1C | inactive
34 | CN(C)c1ccc(CNC23CN4CN(CN(C4)C2)C3)cc1 | inactive
35 | COCCn1c(=O)[nH]c2cc(C(=O)NCc3cccnc3)ccc2c1=O | 38 nM (active)
36 | COc1ccc2nc(NC(=O)c3ccc(Br)s3)sc2c1 | 550 nM (active)
37 | Cc1cc(=O)[nH]c(SCC(N)=O)c1C#N | inactive
38 | CC(C)C(c1nnnn1CCc1ccccc1)N1CCN(C(=O)c2ccco2)CC1 (stereo not drawn) | inactive
39 | COc1ccc(S(=O)(=O)N(CCCN2CCCC2=O)Cc2cc3c(C)ccc(C)c3[nH]c2=O)cc1 | 13 nM (active)
40 | CCCSc1nc2c(c(=O)n(C)c(=O)n2C)n1Cc1ccc(C)cc1 | inactive
41 | CCOc1cccc(-n2nnnc2-c2ccc(OC)cc2)c1 | inactive
42 | CC(C)C(C(=O)NC1CCCCC1)N(CC1CCCO1)C(=O)CNS(=O)(=O)c1ccc(F)cc1 (stereo not drawn) | inactive
43 | CN1CCN(C(=O)c2ccc(NS(=O)(=O)c3ccccc3)cc2)CC1 | inactive
44 | CCCc1nc2c3cnn(-c4cccc(Cl)c4)c3ncn2n1 | inactive

Row | SMILES | max dye-equivalent concentration
45 | CCN(CC)P(=O)(C(NC(=O)OC)C(F)(F)C(F)(F)C(F)(F)C(F)F)N(CC)CC (stereo not drawn) | inactive
46 | Cn1c(=O)c2c(nc(N3CCCCCC3)n2CC(=O)c2ccc(Br)cc2)n(C)c1=O | inactive
47 | COc1cccc2cc(C(C)N(CCCN3CCOCC3)C(=O)Nc3ccc(Cl)cc3)oc12 (stereo not drawn) | inactive
48 | CCc1ccc(-c2nnn(Cc3nn[nH]n3)n2)cc1 | inactive
49 | N#Cc1c(N)n(CCOC(=O)c2ccc(Cl)cc2)c2nc3ccccc3nc12 | 610 nM (active)
50 | Cc1nc(NCCN)c(C#N)c2c1COC(C)(C)C2 | 16 nM (active)
51 | CCCn1c(SCC(=O)c2ccc3c(c2)OCCO3)nnc1C(C)C | inactive
52 | C=CCn1c(SCC(=O)Nc2nc3ccccc3s2)nnc1-c1ccccc1O | inactive
53 | COc1ccc(OCC(=O)N2CCN(C(=O)c3cccs3)CC2)cc1 | inactive
54 | CN1CCc2c(sc3c2c(NCc2ccco2)nc2nnnn23)C1 | 530 nM (active)
55 | CCOC(=O)C1C(=O)NC(N2CCN(c3ccccc3)CC2)=NC1c1ccco1 (stereo not drawn) | inactive
56 | N=c1c2c3c(sc2ncn1N)CCCCC3 | inactive
57 | Cn1cc(-c2nc3cnc(N4CCNCC4)nc3n(CCc3ccccc3)c2=O)c2ccccc21 | inactive
58 | CC(C)c1nc(N2CCOCC2)c(C#N)c2c1COC(C)(C)C2 | 150 nM (active)
59 | O=C(c1cc(C(F)(F)F)cc(C(F)(F)F)c1)N1CCC2(CCCN(Cc3ccncc3)C2)CC1 | inactive
60 | O=S(=O)(Nc1ccccn1)c1ccc(Oc2ccccc2)cc1 | inactive
61 | COc1ccc(CC(=O)Nc2ccc3c(c2)CCC3)cc1S(=O)(=O)N1CCOCC1 | inactive
62 | CCCCNC(=O)CSc1nnc(-c2ccco2)n1C | inactive
63 | COc1ccc(S(=O)(=O)N2CCCC2)c(C)c1C | inactive
64 | CN(C(=O)CSc1nnnn1-c1ccccc1)C1CCCCC1 | inactive
65 | COC(=O)c1ccc(CSc2nc3ccccc3c(=O)n2-c2cccc(OC)c2)o1 | inactive
66 | CS(=O)(=O)Nc1cccc(-c2cncnc2Nc2ccccc2)c1 | inactive

Row | SMILES | max dye-equivalent concentration
67 | O=S(=O)(O)c1nc2ccccc2n1Cc1ccc(Cl)cc1Cl | inactive
68 | O=C(c1cc(C(F)(F)F)cc(C(F)(F)F)c1)N1CCC[C@@]2(CCN(c3ccccn3)C2)C1 | inactive
69 | O=C(NCCc1ccccn1)c1ccc(COc2ccccc2)o1 | inactive
70 | CCCc1cc(=O)oc2c(C)c(O)c(CN3CCCCC3)cc12 | 8800 nM (active)
71 | CCOc1cc2c(cc1OCC)C(C(=O)O)C(c1ccc(OC)c(O)c1)N(C)C2=O (stereo not drawn) | inactive
72 | CC(=O)N1CCN(CCN=CC2=C(O)CC(C)(C)CC2=O)CC1 | inactive
73 | COCCn1c(CN2CCC(Cc3ccccc3)CC2)nc2c1c(=O)n(C)c(=O)n2C | inactive
74 | O=c1[nH]c(-c2cccs2)nc2ccccc12 | inactive
75 | Cc1cn(C2C=CC(CO)O2)c(=O)[nH]c1=O (stereo not drawn) | inactive
76 | Cc1cccc(-c2noc(-c3ccc(F)cc3)n2)c1 | inactive
77 | CCc1nc2oc3ccccc3c(=O)c2c(=O)n1Cc1ccc(OC)cc1 | inactive
78 | COc1ccc(CCN2C(=O)c3[nH]nc(-c4ccccc4O)c3C2c2ccc(C)cc2)cc1OC (stereo not drawn) | 140 nM (active)
79 | O=C(O)c1ccc(-n2cccc2)cc1O | inactive
80 | CC(C)(C)c1csc(NC2=NS(=O)(=O)c3ccccc32)n1 | inactive
81 | Cc1ccc(Oc2ccc(N)cc2)cc1 | inactive
82 | O=S(=O)(c1ccc(Sc2nnc3ccccn23)nc1)N1CCOCC1 | inactive
83 | COc1ccc(-c2nnn(CC(=O)N(CCO)C(C(=O)NC3CCCC3)c3ccc(F)cc3)n2)cc1 (stereo not drawn) | inactive
84 | CN(C(=O)c1ccno1)c1nnc(-c2cccnc2)s1 | inactive
85 | COC(=O)Nc1nc2ccc(Sc3ccccc3)cc2[nH]1 | 16 nM (active)
86 | COCCCNC(=O)CSc1nc2ccc(N3CCOCC3)cc2c(=O)n1CCc1ccccc1 | 69 nM (active)
87 | c1cnc(NC2C3CC4CC(C3)CC2C4)nc1 (stereo not drawn) | inactive
88 | COc1cccc(NS(=O)(=O)c2ccc3[nH]cc(C(=O)NCCCOC(C)C)c(=O)c3c2)c1 | inactive

Row | SMILES | max dye-equivalent concentration
89 | O=C(OCC(=O)N1CCN(C(=O)c2ccco2)CC1)c1ccccc1Cc1ccccc1 | inactive
90 | COc1ccc(C(=O)N2CCC3(CCCN(C(c4ccccc4)c4ccccc4)C3)CC2)cc1 | inactive
91 | CCCOc1ccc(NC(=O)C2CCCNC2=O)cc1 (stereo not drawn) | inactive
92 | CC(Sc1nncn1C)C(=O)Nc1ccccc1-c1ccccc1 (stereo not drawn) | inactive
93 | CN1C(=O)C[C@H](c2ccccc2)C1=O | inactive
94 | O=C(OCc1nnc(-c2ccccc2)o1)c1ccc2c(c1)C(=O)N(CCc1ccccc1)C2=O | inactive
95 | O=C(O)[C@@H]1[C@@H](C(=O)O)[C@]23C[C@@]2(C(=O)O)[C@]2(C(=O)O)CCC3=C3CCCC312 | inactive
96 | O=C(NCCSc1ccccc1)c1ccco1 | inactive
97 | COc1cccc(N(C(=O)c2ccn[nH]2)C2(C(=O)Nc3c(C)cccc3C)CCCCC2)c1 | inactive
98 | CNc1nc(-c2ccccc2OC)nc2ccccc12 | inactive
99 | O=C(O)COc1nsnc1N1CCOCC1 | inactive
100 | CC1=C2C(=O)OC(c3ccoc3)C2(C)CCC1 (stereo not drawn) | inactive
101 | COC(=O)[C@H](Cc1ccccc1)NC(=O)N1CC(C)OC(C)C1 (stereo partly drawn) | inactive
102 | Cc1ccc(NC(=O)CN2CCC3(O)CCCCC3C2c2ccc3c(c2)OCO3)c(C)c1 (stereo not drawn) | inactive
103 | CCn1c(=O)cc(SCC(=O)NCc2ccc3c(c2)OCO3)c2ccccc21 | inactive
104 | CCOC(=O)CSc1nnc(CNc2ccc(F)cc2)o1 | inactive
105 | Cc1cc(C(=O)OCC(=O)NCc2ccco2)c(C)n1-c1ccccc1 | inactive
106 | CC(=O)OC(C(=O)NC1CCCCC1)c1ccccc1 (stereo not drawn) | inactive
107 | COC(=O)c1cccc(NC(=O)CN2CCC(NC(=O)c3cc(OC)c(OC)c(OC)c3)CC2)c1 | inactive
108 | CS(=O)(=O)N(CC(=O)N1CCN(c2cccc(Cl)c2)CC1)c1ccccc1 | inactive
